Data on 40 compounds can be found in PubChem BioAssay (NCATS).

Results filed as inconclusive are left out. Unmarked numbers belong to inactive results. Active and inactive are the calls of the source. Calls follow the shape of the dose curve; as a rule, active = well fitted inhibition curve with a large enough effect; inconclusive = small, poorly fitted or top-dose-only effect; inactive = no such curve, though single readings can be large or run the other way.
% is scaled to controls: 0 for no effect and ±100 for the full control effect; potency is read from the fitted curve at half-maximal effect.

Nuclear receptor ROR-gamma (Homo sapiens), sequence (P51449 whole entry, looked up): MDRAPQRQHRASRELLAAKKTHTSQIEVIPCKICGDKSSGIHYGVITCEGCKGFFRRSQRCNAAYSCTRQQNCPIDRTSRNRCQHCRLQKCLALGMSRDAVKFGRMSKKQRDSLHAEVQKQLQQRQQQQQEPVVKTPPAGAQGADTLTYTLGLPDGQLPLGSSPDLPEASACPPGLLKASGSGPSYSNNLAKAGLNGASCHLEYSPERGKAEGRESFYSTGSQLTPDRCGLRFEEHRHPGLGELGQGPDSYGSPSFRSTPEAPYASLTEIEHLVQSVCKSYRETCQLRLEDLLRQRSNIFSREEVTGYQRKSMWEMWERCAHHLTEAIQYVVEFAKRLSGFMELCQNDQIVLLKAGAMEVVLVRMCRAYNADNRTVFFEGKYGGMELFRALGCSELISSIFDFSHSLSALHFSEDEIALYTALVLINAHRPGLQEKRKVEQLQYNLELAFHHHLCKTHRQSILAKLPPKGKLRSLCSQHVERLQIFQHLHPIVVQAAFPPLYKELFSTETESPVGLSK

In this assay the target is Nuclear receptor ROR-gamma (Homo sapiens) (UniProt P51449). The experiment in a line: qHTS assay for small molecule antagonists of the retinoid-related orphan receptor gamma (ROR-gamma) signaling pathway (AID 651802). Also: nearly all actives have a fitted effect of over 60% in size. As to conditions: ROR-gamma antagonist cell reporter assay; series mostly up to 92.2 µM; activity change, negative = inhibition: at the top concentration. The text has this:
National Center for Advancing Translational Sciences [NCATS]
NIH Chemical Genomics Center [NCGC]
National Institutes of Environmental Health Sciences [NIEHS]
National Toxicology Program [NTP]
Nuclear steroid hormone receptors are involved in many biological processes including inflammatory responses, cell proliferation, and apoptosis. Environmental factors or compounds disrupting these nuclear receptor pathways and gene expression may promote susceptibility to immunotoxicants and autoimmune diseases. One important group of these expression factors are the retinoid-related orphan receptors. To assess compounds that may interfere with the retinoid-related orphan receptor gamma (ROR-gamma) transcription factor, a cell-based luciferase assay was used.
The CHO cell-based assay utilizes a TET-inducible ROR expression factor and ROR response element-LUC reporter gene. Reporter activity was induced using doxycycline and measured after 16hr incubation. Luminescence was read using Viewlux (PerkinElmer), where a decrease in reporter activity would show a decrease in luminescence.
1,000 cells in 4 uL/well were dispensed into white wall/solid bottom 1536-well plates using a Multidrop Combi (Thermo Scientific) dispenser. Following transfer of 23 nL compound or DMSO vehicle by a pin tool, the plates were treated with 1 ul doxycycline to induce reporter gene activity. After 16hr incubation at 37C and 5% CO2, 5uL one-glo (promega) was added to each plate and following 30 min incubation at room temperature, luminescence was quantified on a ViewLux (PerkinElmer) plate reader.
Turning to `N#CCCCCC#N`, the “activity change, negative = inhibition” value is -0.69%.

Consider `ClCCOCCCl`, for which the “activity change, negative = inhibition” value was 15.7%.

For `CCBr`, the “activity change, negative = inhibition” value is 55.1%.

Consider `CC(C)(COCC1CO1)COCC1CO1` (stereo not given), for which the “activity change, negative = inhibition” value was 13.7%.

As to `CN(C)N=O`, the “activity change, negative = inhibition” value was 23.9%.

Regarding `COc1cc(-c2ccc(N)c(OC)c2)ccc1N`, the “activity change, negative = inhibition” value was 34.5%.

Take `O=[N+]([O-])c1cc(Cl)c(Cl)cc1Cl`: the “activity change, negative = inhibition” value was -1.31%.

For `Clc1ccc(C(Cl)(Cl)Cl)cc1Cl`, the “activity change, negative = inhibition” value is 7.15%.

Regarding `CSSC`, the “activity change, negative = inhibition” value was 26.6%.

For `C=CCCC#N`, the “activity change, negative = inhibition” value is -2.62%.

Regarding `Nc1cccc(Cl)c1`, the “activity change, negative = inhibition” value is 40.3%.

Take `Cc1cc(C)cc(OP(=O)(Oc2cc(C)cc(C)c2)Oc2cc(C)cc(C)c2)c1`: the Potency was 26.6 µM (active).

For the compound `CC(C#N)CCC#N` (stereo not given), the “activity change, negative = inhibition” value was 6.96%.

As for `CC(C)(C)c1ccccc1O`, the “activity change, negative = inhibition” value was 9.02%.

For the compound `ClC(Cl)Br`, the “activity change, negative = inhibition” value is 22.4%.

For `Nn1cnnc1`, the “activity change, negative = inhibition” value is 53.1%.

Turning to `CCCCC(=O)Cl`, the “activity change, negative = inhibition” value was 2.02%.

For the compound `COc1ccc(C=O)cc1`, the “activity change, negative = inhibition” value is 7.3%.

Turning to `Clc1ccccc1`, the “activity change, negative = inhibition” value was 7.11%.

`Cc1ccc(N=C=O)cc1N=C=O`: the “activity change, negative = inhibition” value is 80.8%.

As for `c1ccc2c(c1)ccc1cc3c(ccc4ccccc43)cc12`, the “activity change, negative = inhibition” value was 118%.

On to `CN1CSC(=S)N(C)C1`, for which the “activity change, negative = inhibition” value was -21.2%.

For `Oc1c(Cl)c(Cl)cc(Cl)c1Cl`, the Potency is 21.1 µM (active).

For `COC(=O)Nc1nc2ccccc2[nH]1`, the “activity change, negative = inhibition” value was -5.27%.

On to `CCN(N=O)C(N)=O`, for which the “activity change, negative = inhibition” value was -12.8%.

Turning to `O=C(Cl)OCc1ccccc1`, the “activity change, negative = inhibition” value is 5.94%.

As for `BrCCc1ccccc1`, the “activity change, negative = inhibition” value was -1.4%.

In the case of `CC[N+](=O)[O-]`, the “activity change, negative = inhibition” value was 6.47%.

With `Cc1ccc2c(c1N)C(=O)c1ccccc1C2=O`, the “activity change, negative = inhibition” value was 111%.

Consider `O=Cc1ccc(Cl)cc1Cl`, for which the “activity change, negative = inhibition” value was -9.15%.

Regarding `c1ccc2c(c1)-c1cccc3c1c-2cc1ccccc13`, the “activity change, negative = inhibition” value was 4.09%.

As to `O=Cc1ccc2c(c1)OCO2`, the “activity change, negative = inhibition” value is -7.43%.

For the compound `Clc1cccc2ccccc12`, the “activity change, negative = inhibition” value is 15.1%.

As for `O=C(Cl)c1ccccc1F`, the “activity change, negative = inhibition” value is 33.9%.

Consider `C=CC(=O)OCCN(C)C`, for which the “activity change, negative = inhibition” value is 7.2%.

For the compound `Nc1ccc([N+](=O)[O-])cc1[N+](=O)[O-]`, the Potency was 0.944 µM (active).

For `C1CC2OC2CC1C1CO1` (stereo not given), the “activity change, negative = inhibition” value is -7.24%.

On to `Cc1coc2c1CCC(C)C2` (stereo not given), for which the “activity change, negative = inhibition” value was 17.2%.

On to `N#CC(Cl)(Cl)Cl`, for which the “activity change, negative = inhibition” value was -5.98%.

Consider `C=CC(=O)OCC(CC)CCCC` (stereo not given), for which the “activity change, negative = inhibition” value is 15%.
